Compounds without any hit were thinned out: in the full panel of roughly 83,000, 20% have a hit.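 Plates (96-well) were seeded with cells, treated with compound at one concentration, and incubated for 48 hours before percent growth was determined.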
How the values were obtained:
Experiment in all cases: NCI-60 one-dose screen, 48 h (100 = growth as untreated, 0 = no growth, -100 = all killed)
Conditions in all cases: 10 µM unless noted; active means growth percent below 10; inactive means the rest
[1] = system: NCI-H23 lung
[2] = system: NCI-H226 lung
[3] = system: NCI-H322M lung
[4] = system: HOP-62 NSCLC
[5] = system: NCI-H460 lung
[6] = system: HOP-92 NSCLC
[7] = system: NCI-H522 lung
[8] = system: A549/ATCC NSCLC
[9] = system: 786-0 renal
[10] = system: COLO 205 colon
[11] = system: DU-145 prostate
[12] = system: K-562 leukemia
[13] = system: MALME-3M melanoma
[14] = system: MDA-MB-231 breast
[15] = system: RXF 393 renal
[16] = system: SF-268 CNS
[17] = system: SF-295 CNS
[18] = system: SF-539 CNS
[19] = system: UACC-257 melanoma
[20] = system: M14 melanoma

Measured: growth

CC(=O)/C(N=Nc1ccc(S(=O)(=O)c2ccc(N=N/C(C(C)=O)=C(/C)O)cc2)cc1)=C(\C)O
inactive: [1] 97.6% | [2] 114% | [3] 106% | [4] 103% | [5] 93.2% | [6] 90.3% | [7] 105% | [8] 105% | [9] 112% | [10] 113% | [11] 104% | [12] 111% | [13] 106% | [14] 113% | [15] 165% | [16] 101% | [17] 118% | [18] 112% | [19] 109% | [20] 105%

CC(=O)C[n+]1ccccc1Sc1ccc(Cl)cc1
inactive: [1] 100% | [2] 91.1% | [3] 99.6% | [4] 107% | [5] 77% | [6] 98.8% | [7] 108% | [8] 84.6% | [9] 82.6% | [10] 109% | [11] 95% | [12] 90.9% | [13] 97.1% | [14] 52.3% | [15] 109% | [16] 74.9% | [17] 82.9% | [18] 68.8% | [19] 99% | [20] 99.3%

OCCCc1ccccc1
inactive: [1] 107% | [2] 99% | [3] 76.2% | [4] 101% | [5] 112% | [6] 94.7% | [7] 110% | [8] 99.8% | [9] 110% | [10] 94.1% | [11] 118% | [12] 121% | [13] 75.8% | [14] 97.8% | [15] 105% | [16] 108% | [17] 107% | [18] 112% | [19] 102% | [20] 100%

COc1ccc2oc3c(ccc[n+]3C)c(=O)c2c1
inactive: [1] 105% | [2] 98.3% | [3] 105% | [4] 80.5% | [5] 108% | [6] 94.7% | [7] 82.7% | [8] 84% | [9] 105% | [10] 98.6% | [11] 113% | [12] 99% | [13] 102% | [14] 110% | [15] 108% | [16] 101% | [17] 99.5% | [18] 98.2% | [19] 87.3% | [20] 102%

C/C=C/C(=O)OCCCCCCCCCCCC
inactive: [1] 105% | [2] 87.3% | [3] 114% | [4] 102% | [5] 108% | [6] 96.5% | [7] 96.3% | [8] 84.2% | [9] 95% | [10] 105% | [11] 118% | [12] 93.3% | [13] 111% | [14] 93.2% | [15] 110% | [16] 106% | [17] 105% | [18] 109% | [19] 94.4% | [20] 98.7%

CCOC(=O)c1ccncc1
inactive: [1] 109% | [2] 91.3% | [3] 106% | [4] 98.5% | [5] 104% | [6] 108% | [7] 98.3% | [8] 104% | [9] 106% | [10] 103% | [11] 104% | [12] 99.3% | [13] 113% | [14] 110% | [15] 107% | [16] 101% | [17] 96.2% | [18] 108% | [19] 116% | [20] 102%

From PubChem BioAssay (NCI)
